Measured values as given in paper PMC7862700, “An all-to-all approach to the identification of sequence-specific readers for epigenetic DNA modifications on cytosine”.

Key:
Test in all cases: DAPPL (digital affinity profiling via proximity ligation, sequencing); 10 mM Tris-HCl pH 7.5, 50 mM NaCl, 1 mM DTT, 4% glycerol, room temperature, 30 min; GST-TFs on glutathione beads, 16-mer random dsDNA library, 0.1% formaldehyde crosslink after washing; high values mean tight binding
FEV = molecular target: T1, FEV (Homo sapiens, UniProt Q99581 1-238); conditions: protein: recombinant; tags: N-terminal GST; dsDNA, one strand shown
T1 sequence: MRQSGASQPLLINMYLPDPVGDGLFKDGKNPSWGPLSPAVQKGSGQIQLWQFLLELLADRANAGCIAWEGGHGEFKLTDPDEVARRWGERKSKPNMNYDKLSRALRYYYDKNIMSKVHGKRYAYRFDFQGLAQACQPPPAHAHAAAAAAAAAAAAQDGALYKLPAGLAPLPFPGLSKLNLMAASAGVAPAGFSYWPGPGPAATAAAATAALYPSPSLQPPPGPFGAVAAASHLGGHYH
Summary of the method: (§1)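 Binding signal is given per hexamer as its read frequency for a factor divided by its frequency in the tag-only sample. GST-fused human transcription factors were expressed in yeast, captured on glutathione beads, barcoded with DNA and pooled with that sample, then incubated with 200 nmole of a 16-mer random double-stranded DNA library in Tris/NaCl/DTT/glycerol buffer for 30 min at room temperature. The pools were then washed, crosslinked, proximity-ligated, amplified by PCR and sequenced on an Illumina NextSeq500.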

ETV5 = ETV5 (Homo sapiens, UniProt P41161 1-510); conditions: protein: recombinant; tags: N-terminal GST; dsDNA, one strand shown
Summary of the method: as §1

HSF1 = HSF1 (Homo sapiens, UniProt Q00613 1-529); conditions: protein: recombinant; tags: N-terminal GST; chain copies: 3; dsDNA, one strand shown
Summary of the method: as §1

SPIC = molecular target: T2, SPIC (Homo sapiens, UniProt Q8N5J4 1-248); conditions: protein: recombinant; tags: N-terminal GST; dsDNA, one strand shown
T2 sequence: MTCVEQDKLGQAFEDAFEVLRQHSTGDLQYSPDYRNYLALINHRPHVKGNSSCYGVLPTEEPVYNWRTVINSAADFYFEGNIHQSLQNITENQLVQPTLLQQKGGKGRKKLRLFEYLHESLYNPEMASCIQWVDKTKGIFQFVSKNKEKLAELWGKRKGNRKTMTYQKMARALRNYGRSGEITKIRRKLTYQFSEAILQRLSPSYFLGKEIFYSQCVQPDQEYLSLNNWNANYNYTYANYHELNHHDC
Summary of the method: as §1

ELF4 = ELF4 (Homo sapiens, UniProt Q99607 1-663); conditions: protein: recombinant; tags: N-terminal GST; dsDNA, one strand shown
Summary of the method: as §1

ELK4 = molecular target: T3, ELK4 (Homo sapiens, UniProt P28324-2 1-405); conditions: protein: recombinant; tags: N-terminal GST; dsDNA, one strand shown
T3 sequence: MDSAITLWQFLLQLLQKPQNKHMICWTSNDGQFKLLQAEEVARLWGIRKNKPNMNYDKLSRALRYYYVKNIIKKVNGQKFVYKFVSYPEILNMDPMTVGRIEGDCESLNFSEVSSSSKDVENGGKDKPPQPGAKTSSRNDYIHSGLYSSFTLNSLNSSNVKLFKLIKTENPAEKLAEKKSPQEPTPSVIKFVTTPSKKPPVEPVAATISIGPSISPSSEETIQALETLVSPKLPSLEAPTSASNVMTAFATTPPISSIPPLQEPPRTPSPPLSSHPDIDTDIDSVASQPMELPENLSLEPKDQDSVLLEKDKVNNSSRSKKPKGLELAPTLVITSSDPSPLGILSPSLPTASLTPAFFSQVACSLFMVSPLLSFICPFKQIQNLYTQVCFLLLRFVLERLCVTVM
Summary of the method: as §1

ETV2 = molecular target: T4, ETV2 (Homo sapiens, UniProt O00321 1-342); conditions: protein: recombinant; tags: N-terminal GST; dsDNA, one strand shown
T4 sequence: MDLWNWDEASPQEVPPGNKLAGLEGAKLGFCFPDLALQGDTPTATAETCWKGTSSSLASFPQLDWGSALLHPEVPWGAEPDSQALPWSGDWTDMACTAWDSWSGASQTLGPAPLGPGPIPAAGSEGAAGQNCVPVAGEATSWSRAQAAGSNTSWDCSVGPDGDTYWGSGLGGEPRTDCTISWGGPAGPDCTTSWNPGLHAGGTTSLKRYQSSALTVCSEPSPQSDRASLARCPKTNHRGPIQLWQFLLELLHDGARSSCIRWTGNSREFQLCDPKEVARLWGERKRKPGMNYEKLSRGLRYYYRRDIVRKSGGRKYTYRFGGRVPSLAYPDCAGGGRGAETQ
Summary of the method: as §1

ELF3 = molecular target: T5, ELF3 (Homo sapiens, UniProt P78545 1-371); conditions: protein: recombinant; tags: N-terminal GST; dsDNA, one strand shown
T5 sequence: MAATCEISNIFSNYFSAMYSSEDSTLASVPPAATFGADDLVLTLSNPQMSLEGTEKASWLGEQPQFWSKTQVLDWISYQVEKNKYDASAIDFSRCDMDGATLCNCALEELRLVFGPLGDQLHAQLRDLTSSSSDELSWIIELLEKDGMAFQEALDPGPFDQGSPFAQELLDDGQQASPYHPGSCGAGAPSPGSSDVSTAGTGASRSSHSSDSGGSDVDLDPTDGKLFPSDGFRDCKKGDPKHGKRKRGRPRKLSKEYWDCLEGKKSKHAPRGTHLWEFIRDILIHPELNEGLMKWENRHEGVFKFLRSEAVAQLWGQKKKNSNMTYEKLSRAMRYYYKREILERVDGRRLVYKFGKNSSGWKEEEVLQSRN
Summary of the method: as §1

CRX = CRX (Homo sapiens, UniProt O43186 1-299); conditions: protein: recombinant; tags: N-terminal GST; dsDNA, one strand shown
Summary of the method: as §1

ETV1 = ETV1 (Homo sapiens, UniProt P50549 1-477); conditions: protein: recombinant; tags: N-terminal GST; dsDNA, one strand shown
Summary of the method: as §1

Sequence of ETV5 (P41161 whole entry): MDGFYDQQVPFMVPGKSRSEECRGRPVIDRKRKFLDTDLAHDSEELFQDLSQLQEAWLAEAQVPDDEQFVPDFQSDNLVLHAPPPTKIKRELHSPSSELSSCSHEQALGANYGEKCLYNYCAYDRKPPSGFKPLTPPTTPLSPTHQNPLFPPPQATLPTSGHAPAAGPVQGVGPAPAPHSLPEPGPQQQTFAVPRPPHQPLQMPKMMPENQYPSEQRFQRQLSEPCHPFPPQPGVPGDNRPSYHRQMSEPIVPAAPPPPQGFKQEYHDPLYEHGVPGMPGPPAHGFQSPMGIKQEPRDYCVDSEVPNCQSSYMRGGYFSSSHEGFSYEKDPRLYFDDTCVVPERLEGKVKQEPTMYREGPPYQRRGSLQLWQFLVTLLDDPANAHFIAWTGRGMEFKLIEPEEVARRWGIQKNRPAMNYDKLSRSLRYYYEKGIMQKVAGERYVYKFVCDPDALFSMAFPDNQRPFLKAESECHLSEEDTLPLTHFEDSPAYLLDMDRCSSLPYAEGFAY
Sequence of HSF1 (Q00613 whole entry): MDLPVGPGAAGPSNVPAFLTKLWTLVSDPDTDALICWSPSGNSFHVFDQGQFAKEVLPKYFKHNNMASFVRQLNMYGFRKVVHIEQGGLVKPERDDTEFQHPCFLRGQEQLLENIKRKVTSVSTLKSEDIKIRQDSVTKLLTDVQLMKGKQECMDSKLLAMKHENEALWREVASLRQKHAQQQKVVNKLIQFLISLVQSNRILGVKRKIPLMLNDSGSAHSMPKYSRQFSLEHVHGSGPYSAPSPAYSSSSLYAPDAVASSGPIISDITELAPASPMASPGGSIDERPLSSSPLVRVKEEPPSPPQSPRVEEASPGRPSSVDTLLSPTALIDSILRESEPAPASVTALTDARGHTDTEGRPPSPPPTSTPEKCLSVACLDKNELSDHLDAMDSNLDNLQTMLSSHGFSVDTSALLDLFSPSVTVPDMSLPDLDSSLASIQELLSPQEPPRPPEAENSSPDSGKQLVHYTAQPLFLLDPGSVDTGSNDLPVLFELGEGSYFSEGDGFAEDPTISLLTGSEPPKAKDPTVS
Sequence of CRX (O43186 whole entry): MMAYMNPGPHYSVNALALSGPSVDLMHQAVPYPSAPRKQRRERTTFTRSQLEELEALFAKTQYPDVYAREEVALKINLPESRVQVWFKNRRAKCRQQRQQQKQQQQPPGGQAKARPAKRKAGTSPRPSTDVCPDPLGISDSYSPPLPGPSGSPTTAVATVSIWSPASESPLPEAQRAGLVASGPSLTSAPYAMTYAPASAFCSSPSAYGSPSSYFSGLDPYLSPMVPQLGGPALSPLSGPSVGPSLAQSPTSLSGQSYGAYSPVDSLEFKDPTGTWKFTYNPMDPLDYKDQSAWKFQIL
Sequence of ELF4 (Q99607 whole entry): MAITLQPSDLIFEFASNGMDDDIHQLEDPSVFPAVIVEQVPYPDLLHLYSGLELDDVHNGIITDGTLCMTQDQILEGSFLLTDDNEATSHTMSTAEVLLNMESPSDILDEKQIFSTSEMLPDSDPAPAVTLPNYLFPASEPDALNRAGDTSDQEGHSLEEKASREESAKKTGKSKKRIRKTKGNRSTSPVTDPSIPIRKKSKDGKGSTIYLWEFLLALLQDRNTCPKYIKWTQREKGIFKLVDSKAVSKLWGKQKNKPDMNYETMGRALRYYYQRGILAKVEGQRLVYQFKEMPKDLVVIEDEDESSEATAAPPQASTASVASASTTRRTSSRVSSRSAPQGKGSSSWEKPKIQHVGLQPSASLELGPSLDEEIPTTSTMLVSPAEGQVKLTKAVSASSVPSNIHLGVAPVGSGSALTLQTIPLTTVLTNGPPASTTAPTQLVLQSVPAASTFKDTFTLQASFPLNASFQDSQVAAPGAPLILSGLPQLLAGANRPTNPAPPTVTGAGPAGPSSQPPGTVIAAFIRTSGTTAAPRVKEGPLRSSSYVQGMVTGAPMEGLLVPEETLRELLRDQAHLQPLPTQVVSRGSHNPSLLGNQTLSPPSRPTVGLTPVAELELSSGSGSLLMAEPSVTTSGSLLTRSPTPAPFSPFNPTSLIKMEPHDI
Sequence of ETV1 (P50549 whole entry): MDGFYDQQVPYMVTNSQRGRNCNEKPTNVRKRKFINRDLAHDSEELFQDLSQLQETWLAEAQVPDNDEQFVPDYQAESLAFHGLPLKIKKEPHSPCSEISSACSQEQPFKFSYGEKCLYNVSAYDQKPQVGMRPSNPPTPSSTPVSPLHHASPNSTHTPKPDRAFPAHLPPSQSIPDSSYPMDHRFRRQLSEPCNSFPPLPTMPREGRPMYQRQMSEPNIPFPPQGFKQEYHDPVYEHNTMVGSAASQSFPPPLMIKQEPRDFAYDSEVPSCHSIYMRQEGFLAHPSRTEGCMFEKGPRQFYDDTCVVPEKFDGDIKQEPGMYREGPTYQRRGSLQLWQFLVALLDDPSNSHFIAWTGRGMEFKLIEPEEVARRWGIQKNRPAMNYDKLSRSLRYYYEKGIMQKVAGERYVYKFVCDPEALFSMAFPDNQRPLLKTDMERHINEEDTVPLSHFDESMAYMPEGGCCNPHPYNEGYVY

Sequence | binding signal (FEV) | binding signal (ETV5) | binding signal (HSF1) | binding signal (SPIC) | binding signal (ELF4) | binding signal (ELK4) | binding signal (ETV2) | binding signal (ELF3) | binding signal (CRX) | binding signal (ETV1)
TTAAGT | 1.11 fold enrichment (6-mer frequency, TF over GST control) | 1.15 fold enrichment (6-mer frequency, TF over GST control) | 2 fold enrichment (6-mer frequency, TF over GST control) | 1.25 fold enrichment (6-mer frequency, TF over GST control) | 1.16 fold enrichment (6-mer frequency, TF over GST control) | 1.03 fold enrichment (6-mer frequency, TF over GST control) | 1.14 fold enrichment (6-mer frequency, TF over GST control) | 1.26 fold enrichment (6-mer frequency, TF over GST control) | 3.27 fold enrichment (6-mer frequency, TF over GST control) | 1.16 fold enrichment (6-mer frequency, TF over GST control)
TGCTCA | 1.39 fold enrichment (6-mer frequency, TF over GST control) | 1.4 fold enrichment (6-mer frequency, TF over GST control) | 1.12 fold enrichment (6-mer frequency, TF over GST control) | 1.65 fold enrichment (6-mer frequency, TF over GST control) | 1.28 fold enrichment (6-mer frequency, TF over GST control) | 1.24 fold enrichment (6-mer frequency, TF over GST control) | 1.42 fold enrichment (6-mer frequency, TF over GST control) | 1.31 fold enrichment (6-mer frequency, TF over GST control) | 1.28 fold enrichment (6-mer frequency, TF over GST control) | 1.34 fold enrichment (6-mer frequency, TF over GST control)
TTCCAG | 1.05 fold enrichment (6-mer frequency, TF over GST control) | 1.06 fold enrichment (6-mer frequency, TF over GST control) | 3.69 fold enrichment (6-mer frequency, TF over GST control) | 1.02 fold enrichment (6-mer frequency, TF over GST control) | 1.17 fold enrichment (6-mer frequency, TF over GST control) | 1.15 fold enrichment (6-mer frequency, TF over GST control) | 1.12 fold enrichment (6-mer frequency, TF over GST control) | 1.05 fold enrichment (6-mer frequency, TF over GST control) | 1.68 fold enrichment (6-mer frequency, TF over GST control) | 1.05 fold enrichment (6-mer frequency, TF over GST control)
CCCTTT | 1.46 fold enrichment (6-mer frequency, TF over GST control) | 1.45 fold enrichment (6-mer frequency, TF over GST control) | 1.25 fold enrichment (6-mer frequency, TF over GST control) | 1.34 fold enrichment (6-mer frequency, TF over GST control) | 1.49 fold enrichment (6-mer frequency, TF over GST control) | 1.34 fold enrichment (6-mer frequency, TF over GST control) | 1.33 fold enrichment (6-mer frequency, TF over GST control) | 1.68 fold enrichment (6-mer frequency, TF over GST control) | 1.35 fold enrichment (6-mer frequency, TF over GST control) | 1.4 fold enrichment (6-mer frequency, TF over GST control)
CGTCTA | 1.24 fold enrichment (6-mer frequency, TF over GST control) | 1.31 fold enrichment (6-mer frequency, TF over GST control) | 1.52 fold enrichment (6-mer frequency, TF over GST control) | 1.16 fold enrichment (6-mer frequency, TF over GST control) | 1.4 fold enrichment (6-mer frequency, TF over GST control) | 1.34 fold enrichment (6-mer frequency, TF over GST control) | 1.29 fold enrichment (6-mer frequency, TF over GST control) | 1.29 fold enrichment (6-mer frequency, TF over GST control) | 1.28 fold enrichment (6-mer frequency, TF over GST control) | 1.36 fold enrichment (6-mer frequency, TF over GST control)
CTAAGC | 1.05 fold enrichment (6-mer frequency, TF over GST control) | 1.05 fold enrichment (6-mer frequency, TF over GST control) | 1.56 fold enrichment (6-mer frequency, TF over GST control) | 1.08 fold enrichment (6-mer frequency, TF over GST control) | 1.09 fold enrichment (6-mer frequency, TF over GST control) | 1.16 fold enrichment (6-mer frequency, TF over GST control) | 1.17 fold enrichment (6-mer frequency, TF over GST control) | 1.12 fold enrichment (6-mer frequency, TF over GST control) | 2.45 fold enrichment (6-mer frequency, TF over GST control) | 1.06 fold enrichment (6-mer frequency, TF over GST control)
TAAATA | 1.19 fold enrichment (6-mer frequency, TF over GST control) | 1.27 fold enrichment (6-mer frequency, TF over GST control) | 1.6 fold enrichment (6-mer frequency, TF over GST control) | 1.17 fold enrichment (6-mer frequency, TF over GST control) | 1.26 fold enrichment (6-mer frequency, TF over GST control) | 1.27 fold enrichment (6-mer frequency, TF over GST control) | 1.36 fold enrichment (6-mer frequency, TF over GST control) | 1.3 fold enrichment (6-mer frequency, TF over GST control) | 2.12 fold enrichment (6-mer frequency, TF over GST control) | 1.24 fold enrichment (6-mer frequency, TF over GST control)
